# Screens as filed in PubChem.
# MCF10A rerep = inducers of DNA re-replication in MCF 10A breast cells; MCF 10A DNA re-replication, Hoechst nuclear intensity, 48 h; Potency, µM (top dose mostly 46.1 µM), for inactives: at the top dose activity, positive = re-replication, most hits filed as activators; actives 2.9% (n = 350,000); AID 624296; also: % of control where 0% means no effect; nearly all actives have a fitted effect of over 50% in size
# ELG1 repair inh = blocks ELG1-dependent DNA repair in HEK293T cells; HEK293T ELG1-luciferase reporter, luminescence, 16 h; DNA damage induced by 5-fluorouridine; Potency, µM (highest dose often 46.1 µM), for inactives: at the top dose activity change, negative = inhibition, hits mostly inhibitors; actives 2.3% (n = 330,000); also: % is scaled to controls: 0 for no effect and ±100 for the full control effect; nearly all actives have a fitted effect of over 55% in size
#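 In this reporter screen, reduction of luminescence relative to DMSO vehicle indicated activity. Compounds and 5-fluorouridine were added together to 2,000 cells per well, incubated for 16 hr at 37 °C, then developed with ONE-Glo.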
# KB-V1 MDR tox = KB-V1 MDR subline cytotoxicity; Potency, µM (highest dose often 46.1 µM), most hits filed as cytotoxic; KB-V1 MDR cells viability, CellTiter-Glo, 72 h; actives 3.4% (n = 400,000); also: % is scaled to controls: 0 for no effect and ±100 for the full control effect; nearly all actives have a fitted effect of over 60% in size
#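 Cells of the MDR subline KB-V1 are plated, dosed with compound at multiple concentrations, and incubated 72 h at 37 degrees C; CellTiter-Glo is then added and luminescence read after 10 min.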
# SW480 rereplic = DNA re-replication induction in SW480 cells. SW480 DNA re-replication, Hoechst DNA content imaging, 48 h. Potency, µM (top dose mostly 46.1 µM), inactives show at the highest dose re-replication activation, actives largely listed as activators. actives 1.8% (n = 340,000). AID 624297; also: % of control where 0% means no effect; nearly all actives have a fitted effect of over 55% in size
#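 Cells (250 per well) received 23 nL compound or DMSO by pin tool and were kept 48 hr at 37 C, 5% CO2. Nuclei were then stained with Hoechst for 40 min and scanned for DNA content.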
# KB-3-1 cytotox = kills parental KB-3-1 adenocarcinoma cells | KB-3-1 viability, CellTiter-Glo ATP luminescence, 72 h | Potency, µM (titrated, usually from 46.1 µM), most hits filed as cytotoxic | actives 1.4% (n = 400,000) | AID 1347075; also: % is scaled to controls: 0 for no effect and ±100 for the full control effect; nearly all actives have a fitted effect of over 60% in size
#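 Cytotoxicity measured as CellTiter-Glo luminescence after 72 h at 37 C. Compound titrations were pinned onto drug-naive KB-3-1 parental adenocarcinoma cells grown in DMEM with 10% FBS, and normalized data fitted to concentration-response curves.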
# Starred values were filed as active, the others as inactive; i = inactive; ? = inconclusive; · = not tested or not shown; ! = not active in a repeat. Compounds with a hit are over-represented: about 8.1% of the library has one in this group of screens. Calls follow the shape of the dose curve; as a rule, active = well fitted curve in the direction sought with a large enough effect; inconclusive = small, poorly fitted or top-dose-only effect, or another doubt; inactive = no such curve, though single readings can be large; an effect the other way counts as inactive or inconclusive. Potency is read from the fitted curve at half-maximal effect.
SMILES,MCF10A rerep,ELG1 repair inh,KB-V1 MDR tox,SW480 rereplic,KB-3-1 cytotox
CCN(CC(=O)Nc1c(F)cccc1F)C(=O)C1CCN(S(=O)(=O)c2ccc(C)cc2C)CC1,-3.8%,-4.3%,i,-72.1%,i
O=C(NNC(=O)c1ccccc1OCc1ccccc1)c1ccccc1O,0.3%,?,i,?,?
Cc1cc(C(=O)N2CCCC(Nc3ccccc3)C2)c2ccc(F)cc2n1 (stereo not given),5.1%,1.9%,i,-28.7%,i
COc1ccccc1-c1cc(C(F)(F)F)nc(S(=O)(=O)CCCC(=O)N2CCOCC2)n1,3.26µM*,?,?,?,16.4µM*
COc1ccc(C2c3c(ncn(CCN4CCOCC4)c3=N)Oc3ccc4ccccc4c32)cc1 (stereo not given),?,4.6%,14.6µM*!,?,?
Cc1ccc(C)c(N2CCN(C(=O)Cn3c(C)c4cnn(-c5ccccc5)c(=O)c4c3C)CC2)c1,·,·,i,·,?
Cc1ccc(S(=O)(=O)N(Cc2ccccc2)c2ccccc2C(=O)N2CCCCC2)cc1,?,?,?,18.4µM*,i
Cc1ccccc1OCCC(=O)Nc1ccc(S(=O)(=O)N2CCCC2)cc1,·,·,i,·,i
COc1ccc(-c2cc(C(=O)NC3=NCCS3)c3ccccc3n2)cc1OC,?,16.4µM*,i,5.7%,i
CC1CCN(CCNC(=O)c2ccc3c(=O)n(Cc4ccc(Cl)cc4)c(=S)[nH]c3c2)CC1,1.7%,5.6%,?,-0.9%,i
Cc1nc2ccc(NC(=S)N3CCCC3)cc2nc1C,0.731µM*,8.0%,i,-4.1%,i
CCC1=Nc2cc(C(=O)NC3CCC(C)CC3)ccc2Sc2ccc(C)cc21 (stereo not given),·,·,4.11µM*,·,4.61µM*
CCCn1c(C)cc(/C=C(\C#N)C(=O)OCC(=O)Nc2ccc(OC)c(Cl)c2)c1C,3.5%,-19.6%,?,6.9%,i
Cc1ccc(NS(=O)(=O)c2cc(NC(=O)c3ccc4c(c3)NC(=O)CS4)ccc2C)c(C)c1,?,18.3µM*,i,-1.4%,?
O=C(Nc1ccccc1O)c1cc(S(=O)(=O)N2CCCC2)ccc1Cl,·,·,i,·,i
Brc1ccc(-c2cn3nc4c(nc3n2)CCCC4)cc1,2.3%,?,i,-3.8%,i
O=[N+]([O-])c1ccc(-n2cnc3ccccc32)c([N+](=O)[O-])c1,?,23.1µM*,i,?,i
COc1ccc(C(=O)Nc2ccccc2C(=O)Nc2cc(C)ccn2)cc1,?,?,?,46.6%,?
Cc1ccc2c(c1)[C@H]1[C@H](CO2)[C@H](c2ccccc2)[C@]2(C)C(=O)Nc3ccccc3C(=O)N12,3.26µM*,?,?,9.2µM*,i
CCOC(=O)c1cnc(-n2nc(C)cc2C)nc1NNc1nc(-c2ccccc2)cc(-c2ccccc2)n1,?,5.17µM*,?,?,25.9µM*
CCOC(=O)N1CCN(c2c(NCc3ccc(F)cc3)c(=O)c2=O)CC1,?,?,i,3.26µM*,5.17µM*
COc1ccccc1N1CCN(C(=O)C2c3ccccc3Oc3ccccc32)CC1,1.84µM*,?,2.59µM*,5.8µM*,1.84µM*
Cn1nc(C(=O)Nc2ccc(Br)cc2)cc1C(=O)Nc1ccc(Br)cc1,-2.2%,-2.4%,?,4.6%,i
Cc1ccc2nc3c(cc(C(=O)NCCCn4ccnc4)n3C)c(=O)n2c1,14.6µM*,-4.9%,i,?,i
CCCC1NC(=O)c2cc3ccccc3cc2-n2c1nc1ccc(C)cc1c2=O (stereo not given),·,·,?,·,i
CCNC(=S)N(CCc1c(C)[nH]c2ccc(Cl)cc12)Cc1ccco1,?,-18.2%,i,18.4µM*,23.1µM*
COc1cccc(NC(=O)COC(=O)c2cc(=O)c3ccccc3o2)c1,?,?,i,-2.6%,i
